Measurements as given in PubChem BioAssay AID1851 (National Center for Advancing Translational Sciences (NCATS), 2009).
Where “and” joins values, the source holds several entries; their conditions need not be identical. Equal values may be shown once. The whole screen tested about 16,000 compounds, of which about 5,100 (32%) were called active. Another 25% or so got no clear call; they are omitted. The call rests on the fitted dose curve; in most records, active means well fitted curve in the direction sought with a large enough effect; inconclusive means small, poorly fitted or top-dose-only effect, or effect the other way; inactive means no such curve, though single readings can be large or run the other way. Some of the results follow.

target: Cytochrome P450 3A4 (Homo sapiens) (UniProt P08684); assay: Cytochrome panel assay with activity outcomes; conditions: recombinant CYP, pro-luciferin dealkylation, luminescence, p450-cyp3a4; series mostly up to 57.1 µM
On the % scale 0 is the no-effect control and ±100 the full control effect.

Chain of Cytochrome P450 3A4 (Homo sapiens) (P08684 whole entry, looked up): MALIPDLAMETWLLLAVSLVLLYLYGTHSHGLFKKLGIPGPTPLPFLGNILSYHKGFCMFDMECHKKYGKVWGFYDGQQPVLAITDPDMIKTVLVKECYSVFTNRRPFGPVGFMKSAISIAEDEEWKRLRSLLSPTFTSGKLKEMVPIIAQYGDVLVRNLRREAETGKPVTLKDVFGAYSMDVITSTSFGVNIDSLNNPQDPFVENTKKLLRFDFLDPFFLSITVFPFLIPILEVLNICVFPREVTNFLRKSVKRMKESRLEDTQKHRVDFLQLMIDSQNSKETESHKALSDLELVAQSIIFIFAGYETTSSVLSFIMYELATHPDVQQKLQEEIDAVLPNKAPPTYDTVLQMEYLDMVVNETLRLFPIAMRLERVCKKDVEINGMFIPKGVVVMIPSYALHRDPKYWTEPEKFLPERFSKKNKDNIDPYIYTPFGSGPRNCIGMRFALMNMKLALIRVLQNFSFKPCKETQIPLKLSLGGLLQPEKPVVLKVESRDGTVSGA

Structure (SMILES) | activity, negative = inhibition | AC50
O=C(O)CP(=O)(O)c1ccc(Cl)cc1 | inactive | 
CN(C)[C@@H]1C(=O)C(C(N)=O)=C(O)[C@]2(O)C(=O)C3=C(O)c4c(O)cccc4[C@](C)(O)[C@H]3C[C@@H]12 | -3.93% [at 11.4 µM] (inactive) | 
OC(c1ccccc1)(c1ccccc1)C1CCNCC1 | inactive | 
O=S(=O)(c1ccccc1)N1CCCCC1c1cccnc1 (stereo not given) |  | 2.24 µM (active)
Cc1o[nH]c(=O)c1C[C@H](N)C(=O)O | inactive | 
CCC(CC)C(=O)NC1CCSC1=O (stereo not given) | inactive | 
CCCC[N+]1(C)[C@@H]2CC(OC(=O)[C@@H](CO)c3ccccc3)C[C@H]1[C@H]1O[C@H]12 (stereo not given in full) | inactive | 
c1ccc2c(c1)-c1ccccc1C2N1CC2CCC(CC2)C1 | -5.36% [at 11.4 µM] (inactive) | 
N=C1c2ccccc2CN1NC(=O)c1ccc(Cl)cc1 | inactive | 
NC(N)=NC(=O)c1nc(Cl)c(N)nc1N | -12.3% [at 25.6 µM] (inactive) | 
C[C@@]12CC[C@H](O)C[C@@H]1CC[C@H]1[C@@H]2C[C@@H](O)[C@]2(C)[C@@H](C3=CC(=O)OC3)CC[C@]12O | inactive | 
O=P(O)(O)c1ccccc1 (tested in a mixture with another compound) | -7.35% [at 11.4 µM] (inactive) | 
C[C@H]1CN(C2CCC(C#N)(c3ccc(F)cc3)CC2)CC[C@@]1(C(=O)O)c1ccccc1 (stereo not given in full) | inactive | 
N#C/C(=C\c1ccc(O)c(O)c1)C(N)=S |  | 12.6 µM (active) and 15.8 µM (active)
CC(C)Oc1cc(-n2c(=S)[nH]c3ccccc3c2=O)c(Cl)cc1Cl |  | 3.16 µM (active)
C=CCN1CCC2(C)c3cc(O)ccc3C[C@H]1[C@H]2C | inactive | 
Cc1cc2c(C(F)(F)F)cc(=O)oc2c2c1NCCC2 | inactive | 
O=C(O)c1ccccc1Nc1cccc(C(F)(F)F)c1 | inactive | 
COc1cc2c3cc1Oc1c(O)c(OC)cc4c1[C@@H](Cc1ccc(cc1)Oc1cc(ccc1O)C[C@H]3N(C)CC2)N(C)CC4 | -12.1% [at 11.4 µM] (inactive) | 
CCOP(=O)(OCC)C(NC(C)=O)C(Cl)(Cl)Cl (stereo not given) | inactive | 
CCCN1CCC[C@@H]2Cc3[nH]ncc3C[C@H]21 | inactive | 
O=C(Cn1ncc2ccsc2c1=O)N1CCC2(CC1)OCCO2 | inactive | 
CC(C)CN1CCC2(CC1)CCN(S(C)(=O)=O)CC2 | inactive | 

Structure (SMILES) | activity, negative = inhibition | AC50
Cc1cccc(NC(=S)NC2CC3CCCC(C2)N3Cc2cccs2)c1 (stereo not given) | -1.32% [at 2.29 µM] (inactive) | 
O=C(Nc1cccc2ccccc12)c1nn(C23CC4CC(CC(C4)C2)C3)cc1Br | inactive | 
COc1ccc(C2NCc3ccc4c(c3-n3cccc32)OCO4)cc1OC (stereo not given) |  | 5.01 µM (active)
c1csc(CN2CC[C@@]3(CCCNC3)C2)n1 | inactive | 
C[N+]1(C)CCc2cc3c(cc2[C@@H]1[C@@H]1OC(=O)c2c1ccc1c2OCO1)OCO3 |  | 15.8 µM (active)
O=C(NC1CCCCC1)NC1CC2CCC(C1)N2Cc1nnnn1Cc1ccc2c(c1)OCO2 (stereo not given) |  | 3.16 µM (active)
CCN(CC)CCn1ncc2c(N)ncnc21 | -6.29% [at 11.4 µM] (inactive) | 
COC(=O)Nc1nc2ccc(C(=O)c3cccs3)cc2[nH]1 | inactive | 
C[C@@H]1O[C@H]1P(=O)(O)O | inactive | 
CN[C@H](Cc1ccccc1)c1cccc(OC)c1O | -2.26% [at 11.4 µM] (inactive) | 
c1ccc(CN2CCN(Cc3ccc4c(c3)OCCO4)CC2)cc1 | -16.2% [at 11.4 µM] (inactive) | 
CC1=NN(c2ccccc2)C(=O)[C@@H]1N=Nc1ccc([As](=O)(O)O)c(O)c1 | -5.79% [at 11.4 µM] (inactive) | 
O=C(O)[C@@H]1[C@H](C(=O)O)[C@]2(Cl)C(Cl)=C(Cl)[C@@]1(Cl)C2(Cl)Cl | -9.54% [at 11.4 µM] (inactive) | 
CN(C(=O)Cc1ccc(Cl)c(Cl)c1)[C@@H](CN1CCCC1)c1cccc(OCC(=O)O)c1 | inactive | 
CCN1C[C@@]2(COC)[C@H]3[C@@H](OC)[C@H]4C1[C@@]3([C@H](OC)C[C@@H]2O)[C@H]1C[C@@]2(O)[C@@H](OC(=O)c3ccccc3)[C@@H]1[C@@]4(OC(C)=O)[C@H](O)[C@@H]2OC | -14.5% [at 25.6 µM] (inactive) | 
C[C@@]12CC(=O)[C@H]3[C@@H](CCC4=CC(=O)CC[C@]43C)[C@H]1CCC2=O | inactive | 
CN1C(=O)C(=Cc2ccc(N3CCCCCC3)o2)C(=O)N(C)C1=S |  | 3.98 µM (active)
CC[C@@H]1[C@@H]2C[C@H]3[C@H]4N(C)c5ccccc5[C@@]45C[C@@H]([C@@H]2[C@@H]5O)N3[C@H]1O | inactive | 
CCCN(CCC)[C@H]1CCc2c(F)ccc(O)c2C1 | inactive | 
C=C1[C@@H]2C[C@@]3([C@H]1O)[C@H]1C[C@@H]4[C@@]5(C)CC[C@H](O)[C@]4([C@H]1N(CC)C5)[C@H]3C[C@H]2O | inactive | 
C[N+]1(C)CCO[C@](O)(c2ccc(-c3ccc([C@]4(O)C[N+](C)(C)CCO4)cc3)cc2)C1 | 0.891% [at 25.6 µM] (inactive) | 
C/C=C1\C[C@H](C)[C@@](O)(CO)C(=O)OCC2=CCN3CC[C@@H](OC1=O)[C@@H]23 | 11.6% [at 25.6 µM] (inactive) | 
C[C@H](N)Cc1c[nH]c2ccc(O)cc12 | inactive | 

Structure (SMILES) | activity, negative = inhibition | AC50
CC(C)CN1CC2(CCN(C(=O)Oc3ccccc3)CC2)C1 | inactive | 
C#C[C@@]1(O)CC[C@@H]2[C@@H]3CCC4=CC(=O)CC[C@@]4(C)[C@H]3CC[C@]21C | inactive | 
CN1CCc2cc(O)cc3c2[C@H]1Cc1ccc(O)c(O)c1-3 | inactive | 
CCCN(CCC)CCc1c[nH]c2ccc(C(N)=O)cc12 | inactive | 
CC(=NCc1ccco1)c1c(O)n(-c2ccccc2)c(=O)[nH]c1=O | inactive | 
CC[C@H](CO)NC(=O)[C@@H]1C=C2c3cccc4c3c(cn4C)C[C@@H]2N(C)C1 | inactive | 
CN1[C@H]2CC(=O)C[C@@H]1[C@@H](O)C2 | -6.95% [at 25.6 µM] (inactive) | 
COCCNC(=S)NC1CC2CCCC(C1)N2Cc1cccs1 (stereo not given) | inactive | 
O=C(O)C(C(=O)O)P(=S)(S)c1ccccc1 (stereo not given) | 8.13% [at 11.4 µM] (inactive) | 
COc1ccc(C(=O)OC2C[C@H]3CC[C@@H](C2)N3C)cc1OC (stereo not given in full) | inactive | 
CCC(=O)Nc1ccc(N2CCN(CC)CC2)c(Cl)c1 | inactive | 
O=C(Oc1ccccc1)N1CCC2(CCCN(C(c3ccccc3)c3ccccc3)C2)CC1 | inactive | 
COCCn1c(SCc2nc3sc(C(=O)OC)c(C)c3c(=O)[nH]2)nc2ccccc21 |  | 3.55 µM (active)
Cc1oc(-c2ccccc2F)nc1CS(=O)CC(=O)N1CCC2(CC1)OCCO2 (stereo not given) |  | 25.1 µM (active)
N[C@@H](CCCP(=O)(O)O)C(=O)O | inactive | 
C[C@H]1CC[C@@]2(NC1)O[C@@H]1C[C@H]3[C@@H]4CC[C@@H]5C[C@@H](O)CC[C@@]5(C)[C@@H]4CC[C@]3(C)[C@@H]1[C@@H]2C | inactive | 
CN(C)[C@@H]1C(=O)C(C(N)=O)=C(O)[C@]2(O)C(=O)C3=C(O)c4c(O)cccc4[C@@](C)(O)[C@H]3[C@H](O)[C@@H]12 | -9.86% [at 25.6 µM] (inactive) | 
C[C@]12CC[C@H](O)C[C@@H]1CC[C@H]1[C@H]2CC[C@]2(C)C(=O)CC[C@@H]12 | inactive | 
CN(C)C(=O)Oc1cc(OC(=O)N(C)C)cc([C@@H](O)CNC(C)(C)C)c1 | inactive | 
O=C(c1ccncc1)N1CCC2(CC1)CN(Cc1ccccc1)C2 |  | 20 µM (active)
Nc1nc(N)c2nc(CNc3ccc(C(=O)N[C@H](CCC(=O)O)C(=O)O)cc3)cnc2n1 | inactive | 
CCN1C[C@@]2(COC)CC[C@H](O)[C@@]34[C@@H]2C[C@@H]([C@@H]13)[C@]1(O)C[C@@H](OC)C2C[C@H]4[C@H]1[C@H]2OC(C)=O | inactive | 
O=C(O)[C@H]1[O][Sb][O][C@@H](C(=O)O)C1O (stereo not given in full) | -10.4% [at 11.4 µM] (inactive) | 

Structure (SMILES) | activity, negative = inhibition | AC50
CCN1C[C@]2(C)CC[C@H](O)[C@@]34[C@@H]5CC6[C@@H](OC)C[C@@](O)([C@@H]5[C@@H]6O)[C@H](C[C@@H]23)[C@H]14 | inactive | 
CCCCc1nc2ccccc2c(=O)n1-c1ccccc1[N+](=O)[O-] |  | 15.8 µM (active)
CCCCCCCCCCCCCC(=O)O[C@H]1[C@@H](C)[C@@]2(O)[C@@H](C=C(CO)C[C@]3(O)C(=O)C(C)=C[C@@H]23)C2C(C)(C)[C@]21OC(C)=O (stereo not given in full) |  | 25.1 µM (active)
O=C1C2CCN(CC2)C1(CO)CO | inactive | 
O=c1[nH]c(=O)n(CCc2ccc(F)cc2)c(O)c1C=NCCCN1CCOCC1 |  | 11.2 µM (active)
CC(=O)O/C(=C1/C[C@H]2[C@@H]3CC=C4C[C@@H](OC(C)=O)CC[C@]4(C)[C@@H]3CC[C@]2(C)C1=O)C(F)(F)F | 4.88% [at 11.4 µM] (inactive) | 
CCNC(=S)NC1CC2CCCC(C1)N2Cc1ccco1 (stereo not given) | -6.93% [at 2.29 µM] (inactive) | 
C[C@@H]1O[C@H](C[N+](C)(C)C)CS1 | inactive | 
Cc1ccc(OP(=O)(Oc2ccc(C)cc2)N2C=Cc3ccccc3[C@H]2C#N)cc1 |  | 2.51 µM (active)
CN1C2CCC1CC(OC(=O)c1ccc(Cl)cc1)C2 (stereo not given) | inactive | 
CCCN1CC[C@@H]2c3cc(O)ccc3CC[C@H]21 | inactive | 
CC[C@]1(C2=NCCN2)Cc2ccccc2O1 | inactive | 
C[C@@H]1O[C@H](OC2[C@@H](O)[C@H](O)C(O)[C@H](O)[C@H]2O)[C@@H](N)C[C@@H]1N=C(N)C(=O)O (stereo not given in full) | 2.45% [at 11.4 µM] (inactive) | 
CN(C)C(=O)Oc1ccc[n+](C)c1 | inactive | 
C[C@H](N)c1cccc(Cl)c1Cl |  | 25.1 µM (active)
C[C@@H]1O[C@H](O[C@H]2C[C@@H](O)[C@@]3(CO)[C@H]4[C@@H](O)C[C@]5(C)[C@@H](C6=CC(=O)OC6)CC[C@]5(O)[C@H]4CC[C@]3(O)C2)[C@@H](O)[C@H](O)[C@@H]1O | inactive | 
N=C(N)c1ccc(-c2ccc(-c3ccc(C(=N)N)cc3)o2)cc1 | 3.4% [at 11.4 µM] (inactive) | 
CC(C)c1ccc(C(O)(C(=O)O)c2ccc(C(C)C)cc2)cc1 | 19.4% [at 11.4 µM] (inactive) | 
C[N+](C)(C)CC#CCN1CCCC1=O | inactive | 
O=[N+]([O-])c1ccc(N2CCNCC2)cc1NC1CC1 | 1.13% [at 2.29 µM] (inactive) | 
CCN1CCN(Cc2cc(OC)c(OC)cc2[N+](=O)[O-])CC1 | inactive | 
